Source: PubChem (National Center for Advancing Translational Sciences (NCATS))
ELG1 repair inh: qHTS screen for small molecules that inhibit ELG1-dependent DNA repair in human embryonic kidney (HEK293T) cells expressing luciferase-tagged ELG1 | Potency, µM (doses to about 46.1 µM), actives largely listed as inhibitors | 330,000 compounds, 2.3% hits | HEK293T ELG1-luciferase reporter, luminescence, 16 h; DNA damage induced by 5-fluorouridine; note: nearly all actives have a fitted effect of over 55% in size
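In this reporter screen, reduction of luminescence relative to DMSO vehicle indicated activity. Compounds and 5-fluorouridine were added together to 2,000 cells per well, incubated for 16 hr at 37 °C, then developed with ONE-Glo.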
SMN2 splice up: qHTS Assay for Enhancers of SMN2 Splice Variant Expression | HEK293 SMN2-luciferase splicing reporter, luminescence, 30-36 h | Potency, µM (titrated, usually from 46.1 µM), most hits filed as activators | 210,000 compounds, 2.8% hits; note: nearly all actives have a fitted effect of over 55% in size
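HEK293 cells carry an SMN2 minigene-luciferase reporter in which exon 7 inclusion puts luciferase in frame. Cells were seeded at 2000 cells/well, attached for 10-12 hours, then exposed to compounds for 30-36 hours at 37C before ONE-Glo luminescence.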
Rab9 prom act: qHTS Assay for Rab9 Promoter Activators; Huh7 Rab9 promoter-luciferase reporter, luminescence, 24 h; Potency, µM (series often up to 9.22 µM), most hits filed as activators; 320,000 compounds, 2.8% hits; AID 485297, 2010; note: nearly all actives have a fitted effect of over 60% in size
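Promoter activation is measured as luciferase luminescence in Huh7 cells stably transfected with a Rab9 promoter–luciferase construct, following 24 h compound exposure at 37 °C and 10 min reagent incubation at ambient temperature.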
FLuc counter: qHTS profiling assay for firefly luciferase inhibitor/activator using purifed enzyme and Km concentrations of substrates (counterscreen for miR-21 project). Potency, µM (top dose mostly 57.5 µM), most hits filed as inhibitors. 360,000 compounds, 6.9% hits. purified FLuc, Km substrates, luminescence inhibition. AID 588342, 2011; note: nearly all actives have a fitted effect of over 55% in size
Target sequence (P08659 whole entry, looked up): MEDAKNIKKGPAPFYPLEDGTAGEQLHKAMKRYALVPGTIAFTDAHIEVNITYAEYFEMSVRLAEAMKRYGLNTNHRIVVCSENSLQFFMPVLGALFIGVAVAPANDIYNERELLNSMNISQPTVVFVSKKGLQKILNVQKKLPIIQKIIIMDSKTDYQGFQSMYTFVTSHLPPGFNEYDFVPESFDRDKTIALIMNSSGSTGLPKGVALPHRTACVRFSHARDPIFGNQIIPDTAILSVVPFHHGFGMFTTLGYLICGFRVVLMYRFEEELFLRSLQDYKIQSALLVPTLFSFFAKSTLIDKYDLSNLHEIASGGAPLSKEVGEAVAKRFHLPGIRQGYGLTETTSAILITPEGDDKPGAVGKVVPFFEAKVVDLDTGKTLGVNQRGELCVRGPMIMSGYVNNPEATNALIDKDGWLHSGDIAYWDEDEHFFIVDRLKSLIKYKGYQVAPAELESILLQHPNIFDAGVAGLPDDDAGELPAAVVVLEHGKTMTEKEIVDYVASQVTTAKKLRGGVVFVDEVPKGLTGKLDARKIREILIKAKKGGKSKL
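Biochemical qHTS of compounds, final roughly 60 µM downward over six points, against 10 nM purified firefly luciferase using Km concentrations of substrates (10 uM D-luciferin, 10 uM ATP) in Tris acetate pH 7.5 buffer; luminescence output.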
NPC1 promoter act: qHTS Assay for NPC1 Promoter Activators; 320,000 compounds, 2.4% hits; Huh7 NPC1 promoter luciferase reporter, 24 h; AID 485313, 2010; Potency, µM (top dose mostly 9.22 µM), hits mostly activators; note: nearly all actives have a fitted effect of over 60% in size
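Luciferase expression driven by the NPC1 promoter was measured in stably transfected Huh7 cells after a 24 h compound incubation, using a luciferase reagent and a luminescence read.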
ELG1 genotox: qHTS screen for small molecules that induce genotoxicity in human embryonic kidney (HEK293T) cells expressing luciferase-tagged ELG1; HEK293T ELG1-luciferase reporter, luminescence, 16 h; Potency, µM (series often up to 46 µM), usual class: activators; 330,000 compounds, 1.3% hits; AID 504466, 2011; note: nearly all actives have a fitted effect of over 60% in size
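Quantitative HTS format in 1536-well plates. HEK293T ELG1-luciferase reporter cells receive test compound and are incubated 16 hr at 37 °C, 5% CO2; ONE-Glo added, 30 min room temperature, then luminescence read.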
Large screens that a line does not name were inactive. Rows were chosen to be rich in hits. Some 9.2% of all compounds tested hit in one or more screens of this group. Calls come from the whole dose curve; as a rule, active = well fitted curve in the direction sought with a large enough effect; inconclusive = small, poorly fitted or top-dose-only effect, or another doubt; inactive = no such curve, though single readings can be large; an effect the other way counts as inactive or inconclusive.

COc1ccc(C(=O)N[C@H](C(=O)Nc2nc3ccccc3[nH]2)C(C)C)cc1	ELG1 repair inh inconclusive, SMN2 splice up 10µM, FLuc counter 6.7µM, ELG1 genotox 12µM
Cc1ccc(C(C)NC(=O)c2cc3cc(Br)ccc3oc2=N)cc1 (stereo not given)	none (no result: SMN2 splice up)
O=C1OC(O)C(C(Cl)Cl)=C1Cl (stereo not given)	none (no result: ELG1 repair inh, Rab9 prom act, FLuc counter, NPC1 promoter act, ELG1 genotox)
CCCCc1nc2cc(C(=O)NC3CCOC(C)(C)C3)ccc2o1 (stereo not given)	none (no result: SMN2 splice up)
c1ccc(-c2noc(C34CC5CC(CC(C5)C3)C4)n2)nc1	ELG1 repair inh inconclusive, SMN2 splice up 12.6µM, Rab9 prom act inconclusive, FLuc counter 10.7µM, NPC1 promoter act inconclusive, ELG1 genotox 14.6µM
O=C(NCc1cn(-c2ccccc2)nc1-c1ccccc1)c1cccc([N+](=O)[O-])c1	ELG1 repair inh 21µM, FLuc counter inconclusive
CCOc1ccccc1N=NC1C(=O)N(C(N)=S)N=C1C (stereo not given)	none (no result: SMN2 splice up)
Cc1cccc(C)c1OCC(=O)Nc1cccc(NC(=O)c2ccco2)c1	ELG1 repair inh 18.4µM, FLuc counter inconclusive
COCCCNC(=S)NC(=O)c1ccc(C)cc1	ELG1 repair inh inconclusive, SMN2 splice up 14µM, Rab9 prom act inconclusive, FLuc counter 13µM, NPC1 promoter act inconclusive, ELG1 genotox inconclusive
CCCSc1ncc(Cl)c(C(=O)N2CCN(c3cccc(Cl)c3)CC2)n1	none (no result: ELG1 repair inh, Rab9 prom act, NPC1 promoter act, ELG1 genotox)
Cc1ccc(-c2nnc(NCc3nc4ccccc4[nH]3)c3ccccc23)cc1S(=O)(=O)N1CCCCC1	ELG1 repair inh 8.2µM
CCc1cccc(C)c1NC(=O)CSc1nc2ccccc2nc1Cc1ccccc1	none (no result: ELG1 repair inh, SMN2 splice up, Rab9 prom act, NPC1 promoter act, ELG1 genotox)
CC1CCN(c2oc(-c3ccc(COc4ccc(Cl)cc4)o3)nc2C#N)CC1	none (no result: ELG1 repair inh, SMN2 splice up, Rab9 prom act, NPC1 promoter act, ELG1 genotox)
C[C@@H](NC(=O)c1coc(=O)c(Br)c1)c1ccccc1	ELG1 repair inh inconclusive, SMN2 splice up 13µM, ELG1 genotox 21µM
CCOc1ccc2ccccc2c1/C=N\NC(=O)OC	none
Clc1ccc(Cn2c(/C=C/c3ccco3)nc3ccccc32)cc1	ELG1 repair inh inconclusive, Rab9 prom act 3.5µM, FLuc counter 11µM, NPC1 promoter act inconclusive
Cn1c(-c2ccccc2)c(/C=N/NC(=O)c2ccc(O)cc2)c2ccccc21	ELG1 repair inh inconclusive, Rab9 prom act inconclusive, FLuc counter 0.953µM, NPC1 promoter act inconclusive, ELG1 genotox inconclusive (no result: SMN2 splice up)
CCOC(=O)N/N=C\c1ccc(C)s1	ELG1 repair inh inconclusive, FLuc counter inconclusive
CCOc1ccc2nc(SCC(=O)N3CCN(C(=O)c4ccco4)CC3)sc2c1	ELG1 repair inh inconclusive, FLuc counter 17µM
COc1cccc(-c2ccc3ncnc(NCc4cccs4)c3c2)c1	ELG1 repair inh 14.6µM
Cc1ccc(NC(=O)CN2C(=O)CCc3cc(S(=O)(=O)N4CCCCC4)ccc32)cc1N(C)C	none (no result: ELG1 repair inh, SMN2 splice up, Rab9 prom act, NPC1 promoter act, ELG1 genotox)
O=C(NC1=NCCS1)c1cccs1	ELG1 repair inh inconclusive, SMN2 splice up 28µM
COc1ccc(Nc2nnc(-c3ccc(C)c(S(=O)(=O)N4CCN(C)CC4)c3)c3ccccc23)cc1	FLuc counter 17µM (no result: ELG1 repair inh, Rab9 prom act, NPC1 promoter act, ELG1 genotox)
CCOC(=O)C1CCN(S(=O)(=O)c2cn(C)cn2)CC1	none (no result: SMN2 splice up)
O=C(Cn1sc2ccccc2c1=O)N1CCN(C(=O)c2ccco2)CC1	FLuc counter inconclusive (no result: SMN2 splice up)
CC1(C)OC2C(CO)OC(n3cnc4c(=O)[nH]c(N)nc43)C2O1 (stereo not given)	none (no result: ELG1 repair inh, Rab9 prom act, FLuc counter, NPC1 promoter act, ELG1 genotox)
C[C@@]12CCC(=O)C=C1CC[C@H]1C2[C@@H](O)C[C@]2(C)[C@@H]1CC[C@@]2(O)C(=O)CO (stereo not given in full)	none (no result: ELG1 repair inh, Rab9 prom act, FLuc counter, NPC1 promoter act, ELG1 genotox)
Cc1ccc(OCCCC(=O)Nc2ccc(Cl)c(S(=O)(=O)N3CCOCC3)c2)cc1	ELG1 repair inh 23µM (no result: SMN2 splice up)
CCOC(=O)Cc1csc(NC(=S)NC(=O)c2ccccc2Br)n1	ELG1 repair inh inconclusive, FLuc counter 21.3µM (no result: SMN2 splice up)
S=C(NC1CCCCC1)N1CCOCCOCCN(C(=S)NC2CCCCC2)CCOCCOCC1	ELG1 repair inh 18µM (no result: SMN2 splice up)
COc1cccc(NC(=O)Cn2c(=O)n(CCCCC(=O)NCc3ccc4c(c3)OCO4)c(=O)c3ccccc32)c1	none (no result: ELG1 repair inh, Rab9 prom act, NPC1 promoter act, ELG1 genotox)
CCn1cnnc1SCC(=O)Nc1ccccc1C(=O)NC1CC1	none (no result: SMN2 splice up, Rab9 prom act, FLuc counter, NPC1 promoter act)
Cc1cc(SC(C)C(=O)Nc2ncc(Cl)cc2Cl)nc2ccccc12 (stereo not given)	ELG1 repair inh inconclusive, SMN2 splice up 3.5µM
Cc1cccc(C(=O)N[C@H](C(=O)Nc2nc3ccccc3[nH]2)C(C)C)c1	ELG1 repair inh inconclusive, ELG1 genotox inconclusive
CCN(c1ccc(NC(=O)COC(=O)c2ccc(C)c(S(=O)(=O)N3CCOCC3)c2)cc1)C(C)C	FLuc counter 17µM (no result: ELG1 repair inh, Rab9 prom act, NPC1 promoter act, ELG1 genotox)
COC(=O)c1ccccc1S(=O)(=O)N1CCC(C(=O)OCc2ccc([N+](=O)[O-])cc2)CC1	none (no result: SMN2 splice up)
CC(C)n1c(SCC(=O)c2ccc(F)cc2)nc2c(sc3ccccc32)c1=O	none (no result: ELG1 repair inh, SMN2 splice up, Rab9 prom act, NPC1 promoter act, ELG1 genotox)
CC1CCCC(C)N1C(=O)c1ccc(S(=O)(=O)NCc2ccco2)cc1 (stereo not given)	ELG1 repair inh 12µM (no result: SMN2 splice up)
Cc1sc2ncnc(N3CCN(S(=O)(=O)c4ccc(F)cc4)CC3)c2c1C	ELG1 repair inh inconclusive (no result: SMN2 splice up)
CCc1nc2ccc(Cc3ccc4nc(CC)[nH]c4c3)cc2[nH]1	FLuc counter 12µM (no result: SMN2 splice up)
